We go through 40 compounds from PubChem BioAssay (Tox21).

The structures appear in SMILES notation. Inconclusive results are not listed. A call without a number means that no potency is given here. Unmarked numbers belong to inactive results. Activity calls are given as the source filed them. The call rests on the fitted dose curve.

The experiment in a line: cAMP Responsive Elements (CRE) small molecule agonists, cell-based qHTS assay (AID 1963590). Conditions: CRE-bla HEK293T, beta-lactamase FRET ratio, 3 h; series mostly up to 92.4 µM. The source says: U.S. Tox21 Program National Center for Advancing Translational Sciences [NCATS] Division of Preclinical Innovation [DPI] U.S. Environmental Protection Agency [EPA] National Institutes of Environmental Health Sciences [NIEHS] National Toxicology Program [NTP] U.S. Food and Drug Administration [FDA] Tox21 Assay Overview: CREB (cyclic-AMP Responsive Element Binding Protein) is a cellular transcription factor. It binds to certain DNA sequences called cAMP Responsive Elements (CRE) and regulates the transcription of the genes. […] This cell line can be used to find agonists/antagonists of the cyclic AMP signaling pathway. The activation of the report gene under culture conditions can be detected by fluorescence intensity. This cell line has been used to screen the Tox21 10K compound library to identify agonists that induce oxidative stress.
Tox21 Assay Protocol Summary: CRE-bla Hek 293T cells were suspended in assay medium (DMEM containing 10% dialyzed FBS, 0.1 mM NEAA, 1 mM sodium pyruvate and 25 mM HEPES) and dispensed at 2,000 cells/5 uL /well into 1536-well black wall/clear bottom plates using a Multidrop Combi (ThermoFisher Scientific, Waltham, MA) dispenser. After the assay plates were incubated at 37 C/5% CO2 for 18 hrs, 23 nL of compounds dissolved in DMSO, positive controls or DMSO only was transferred to the assay plate by a pintool workstation (Kalypsys, San Diego, CA). After the plates were incubated at 37 C/5% CO2 for 3 hrs, 1 uL of LiveBLAzer B/G FRET substrate (Invitrogen, Carlsbad, CA) was added to each well using Bioraptr Flying Reagent Dispenser (FRD, Aurora Discovery, San Diego, CA). The plates were incubated at room temperature for 2 h.
Consider `c1ccc2sc(SSc3nc4ccccc4s3)nc2c1`, for which the activation is -0.0759% [at 19 µM]. Regarding `C=C1CCC2CC1C2(C)C` (stereo not given), the Potency result is “inactive”. On the same count and under the same terms, under `CC1CN(c2ccccc2)NC1=O` (stereo not given) stands “inactive”. Still for that read-out and setting: in the case of `c1cnc(N2CCN(Cc3ccc4c(c3)OCO4)CC2)nc1` it was “inactive”. On the same count and under the same terms, in the case of `CC1=C(O)C(=O)CO1` it was “inactive”. For the compound `Cn1ccc2cc3c(cc21)CCN3C(=O)Nc1cccnc1`, the activation was 13.1% [at 19 µM]. Regarding `CC(CO)(CO)[N+](=O)[O-]`, the Potency entry is “inactive”. On the same count and under the same terms, in the case of `C=C(C)C(=O)OCc1ccccc1` it was “inactive”; in that of `CCCc1ccccc1O`, “inactive”.

As for `CCN(CC)CC`, the Potency result was “inactive”. With `O=C1Nc2ccc([N+](=O)[O-])cc2C1=O`, the Potency entry is “inactive”. With `Nc1cccnc1N`, the Potency result was “inactive”. Still for that read-out and setting: in the case of `CC[N+](C)(CC)CC` it was “inactive”. Still for that read-out and setting: in the case of `NC(=O)c1cc[n+](CC2=C(C(=O)[O-])N3C(=O)[C@@H](NC(=O)Cc4cccs4)[C@H]3SC2)cc1` it was “inactive”; in that of `SCCOCCOCCS`, “inactive”; in that of `CC(C)c1ccccc1N`, “inactive”.

With `Cc1c(C)n(Cc2ccccc2)c2ccc(C(=O)OCCN(C)C)cc12`, the Potency entry is “inactive”.

For `CC(C)N(c1ccccc1)C(C)C`, the Potency entry was “inactive”. As for `CN(C)C(=O)COC(=O)Cc1ccc(OC(=O)c2ccc(N=C(N)N)cc2)cc1`, the Potency result is “inactive”. On the same count and under the same terms, under `CCN(Cc1cccc(S(=O)(=O)O)c1)c1ccc(C(=C2C=CC(=[N+](CC)Cc3cccc(S(=O)(=O)O)c3)C=C2)c2ccc(O)cc2S(=O)(=O)[O-])cc1` stands “inactive”.

For the compound `Nc1ccc(/C=C/c2ccc(N)cc2S(=O)(=O)O)c(S(=O)(=O)O)c1`, the activation is -0.633% [at 0.349 µM]. With `CCOC(=O)/C=C/c1ccccc1`, the Potency result was “inactive”. On the same count and under the same terms, under `CCCCCCOC(=O)CCCCCCCC(=O)OCCCCCC` stands “inactive”; under `CN(C)CCOC(c1ccccc1)c1ccccc1` (tested in a mixture with another compound), “inactive”.

On to `Cc1cc(C2CCCCC2)n(O)c(=O)c1`, for which the Potency result is “inactive”.

`CN(C)C(=O)Oc1cccc([N+](C)(C)C)c1`: the Potency result is “inactive”. Turning to `O=C(O)CCCCCCCCCC(=O)O`, the Potency result is “inactive”. The same measure, in the same setting: in the case of `[O-][N+](=Nc1ccccc1)c1ccccc1` it was “inactive”; in that of `CCCCN1C[C@H](O)[C@@H](O)[C@H](O)[C@H]1CO`, “inactive”; in that of `CCCC(=O)Nc1ccc(OCC(O)CNC(C)C)c(C(C)=O)c1` (stereo not given), “inactive”. Regarding `Cc1cccc(OCCOc2cccc(C)c2)c1`, the Potency result is “inactive”. For `CC(C)(C)C(=O)c1ccccc1`, the Potency entry was “inactive”. Still for that read-out and setting: under `C=Cc1c(C)c2cc3[nH]c(cc4nc(cc5nc(cc1[nH]2)C(C)=C5CCC(=O)O)C(CCC(=O)O)=C4C)c(C)c3C=C` stands “inactive”. On the same count and under the same terms, under `O=[N+]([O-])c1ccc(Nc2ccc(Nc3ccccc3)c(S(=O)(=O)O)c2)c([N+](=O)[O-])c1` stands “inactive”; under `NCc1ccccc1`, “inactive”. Still for that read-out and setting: under `O=C(Cl)c1cc(C(=O)Cl)cc(C(=O)Cl)c1` stands “inactive”. Turning to `CCOC(=O)CC(=O)c1ccccc1`, the Potency result is “inactive”. Still for that read-out and setting: in the case of `CCOC(=O)c1ccc(N(C)C)cc1` it was “inactive”; in that of `C[Si](Cl)(c1ccccc1)c1ccccc1`, “inactive”; in that of `COc1cc2nc(N3CCN(C(=O)C4COc5ccccc5O4)CC3)nc(N)c2cc1OC` (stereo not given), “inactive”.
